# Among all 48,000 compounds or so, about 13,000 (27%) showed an effect of 50% or more. This is one part of the list.
# Tested on: Wolbachia pipientis
# Assay: Anti-Wolbachia Cell-Based Screen
# Type: functional
# Parameters: scale not given: in the data most compounds retested in dose-response had high values
# Conditions: 5 µM
row,Structure (SMILES),Percent Effect [%]
1,COCC1CN(C(=O)COc2ccccc2)Cc2ncn(C)c21.O=C(O)C(F)(F)F (stereo not drawn),-7.331
2,O=C(C1CCOCC1)N1CCc2ncnc(-c3ccc(F)cc3)c2CC1,-7.65
3,O=C(O)C(F)(F)F.O=C1COC2(CCN(Cc3cccs3)CC2)CN1c1cncnc1,100.5
4,N[C@@H]1CCN(Cc2ccccc2CS(=O)(=O)c2ccccc2)C[C@H]1O,-11.48
5,C[C@@H]1CN(C(=O)CCc2cnn(C)c2)CC[C@@]1(O)C1CCOCC1,-4.294
6,CN1CCC(Cc2noc(-c3cn(Cc4ccccc4Cl)nn3)n2)CC1,21.53
7,CCO[C@H]1CO[C@@]2(CCCN(Cc3nc(C)cs3)C2)C1.O=C(O)C(F)(F)F,-3.246
8,c1ccn2c(C3CCCN(c4ncnc5c4CCNC5)C3)nnc2c1 (stereo not drawn),-4.904
9,Cc1n[nH]c(C)c1Sc1ccccc1NC(=O)N1CCN(C)CC1,1.27
10,CCc1nc(C2CCCN(C(=O)CC3CCOCC3)C2)no1 (stereo not drawn),122.8
11,Cn1cccc(NC(=O)COc2ccc(Br)cc2)c1=O,-13.39
12,O=S(=O)(CC1CCCN1S(=O)(=O)C1CC1)c1ccccc1 (stereo not drawn),115.6
13,N#Cc1ccc(N2CCN(c3cnccn3)CC2)c(C(F)(F)F)c1,-6.859
14,Cc1n[nH]c(C)c1NC(=O)CCc1cccc(C2CCCN(C)C2)n1 (stereo not drawn),122.5
15,Cc1nn(C(C)(C)C)c(=O)n1CC(=O)NC(C)(C)C,-3.979
16,Cl.O=C(NCC1CCCO1)c1cc(-c2ccncc2)c2cnccc2n1 (stereo not drawn),81.36
17,CCCN1CCc2[nH]cnc2C12CCN(C(=O)Cn1ccnc1C)CC2,-4.185
18,Cc1nnc(CN(Cc2cccc(Cl)c2)C(C)C)o1,-3.327
19,O=C(CCc1cccnc1)N1CCCCC1c1ccn2ccnc2n1 (stereo not drawn),103.4
20,c1cc2c(c(-c3cc(N4CCOCC4)ncn3)c1)CCNC2,6.934
21,COc1cc2c(cc1CNCc1cccnc1OC)OC(C)C2 (stereo not drawn),4.577
22,CCOCCn1nc(C)cc1C(=O)N1CC(C)(C)[C@@](C)(O)C1,-27.83
23,O=S1(=O)[C@@H](c2ccccc2)[C@H](CO)CN1c1ccccc1,106.6
24,Cn1cnnc1C1CCCN(C(=O)NCCNc2ccccn2)C1 (stereo not drawn),14.43
25,Cc1noc(C)c1CNC(C)c1ccc(S(=O)(=O)N(C)C)cc1 (stereo not drawn),-12.9
26,O=C(O)C(F)(F)F.O=C(c1ccc(F)cc1)N1C[C@@H]2CCN(c3cccnc3)C[C@@H]2C1,11.69

row,Structure (SMILES),Percent Effect [%]
1,CN1CCC(N(C)C(=O)CSc2ccc(F)c(F)c2)C1=O (stereo not drawn),-7.197
2,CNC(=O)[C@H]1C[C@@H]2CN(C(=O)c3ccoc3)C[C@@H]2N1S(C)(=O)=O,83.29
3,CCNC(=O)N1CC[C@H]2CC(=O)N(CC(N)=O)CC[C@H]2C1,1.469
4,Cc1nn(C(C)C)c(C)c1CN1CCC(c2cc(C(C)C)n[nH]2)CC1,4.458
5,CC(SCCS(C)(=O)=O)c1nc(Cc2ccc(F)cc2)no1 (stereo not drawn),-13.13
6,Cc1noc(C)c1C(=O)N1C[C@@H]2CCCO[C@@H]2[C@H](N(C)C)C1,3.092
7,CN(C)CCO[C@H]1CN(Cc2ccc3c(c2)OCO3)[C@@H]2COC[C@H]12.O=C(O)C(F)(F)F.O=C(O)C(F)(F)F,-6.328
8,CC(C)(C)S(=O)(=O)CCNC(=O)NCCCc1cccc(F)c1,22.42
9,O=C(NCCNc1ccccn1)NC1CCCC1,1.673
10,Cn1ncc2c(=O)[nH]c(CN(Cc3cccc(F)c3)C3CC3)nc21,7.175
11,COc1cc(C2C3=C(COC3=O)Nc3[nH]nc(C)c32)cc(Br)c1O (stereo not drawn),6.444
12,Cl.Clc1ccc(-c2ccc(C3CNCCO3)nc2)cc1 (stereo not drawn),122.6
13,Cc1nnsc1C(=O)NCc1cccnc1N(C)C,-2.409
14,COCCN1CCC(CN(CC2CCCO2)C(=O)Cn2cccn2)CC1 (stereo not drawn),105.2
15,COc1ccc(N2CCN(CC[C@H](O)c3ccccc3)CC2=O)cc1,-22.52
16,Cc1cnn(C2CCCN(C(=O)Cc3ccc(C)s3)C2)c1 (stereo not drawn),107.6
17,Cc1nc(CNCc2cccc(OC34CCCN(CC3)C4)c2)n[nH]1 (stereo not drawn),113.3
18,Cc1ccc(F)c(OC2CCCN(c3cnn(C)c3)C2=O)c1 (stereo not drawn),-6.274
19,CC(C)n1cnc(C2CN(C)c3ccc(C(=O)NC4CCCC4)cc32)n1 (stereo not drawn),-4.903
20,Cn1cnc2c1C(COCC1CC1)CN(c1ncccn1)C2.O=C(O)C(F)(F)F.O=C(O)C(F)(F)F (stereo not drawn),100.9
21,CCN(Cc1cnn(C)c1)C(=O)c1ccccc1O,-0.8063
22,CC(=O)Nc1nc(C(=O)NCCOc2ccccc2)cs1,-21.48
23,O=C(c1cc(C2CC2)[nH]n1)N1CCN(Cc2ccc3c(c2)OCO3)CC1,118.4
24,Cc1csc(C2CCCN(C(=O)c3cnn4ccc(C)nc34)C2)n1 (stereo not drawn),-3.808
25,CSCC[C@@H](CO)Nc1ccc(-c2nc(C3CC3)no2)cn1,-21.62
26,Cc1nc(C2CCN(S(=O)(=O)c3ccc4c(c3)CCC4)CC2)n[nH]1,-1.341

row,Structure (SMILES),Percent Effect [%]
1,CS(=O)(=O)CCN1C[C@H](NC(=O)c2cnc(O)cn2)[C@@H](C2CC2)C1,5.128
2,CO[C@H]1CCN(C(=O)Cc2ccc(F)cc2)[C@H]1Cc1ccncc1,101.6
3,O=C(NCCOc1ccc2c(c1)OCO2)N1CCCC(CO)C1 (stereo not drawn),85.49
4,CC(=O)c1ccc(NC(=O)NC(C)c2ccc3c(c2)CC(=O)N3)cc1 (stereo not drawn),0.8032
5,CN1CCC/C1=N\S(=O)(=O)c1ccc(NC(=O)c2ccco2)cc1,116.6
6,CCN(Cc1ccc(Cl)s1)S(=O)(=O)CCOC,-12.02
7,O=C(c1ccco1)N1CCC(CSCc2ccco2)CC1,-5.267
8,COc1nn(C)cc1C(=O)NCC(=O)Nc1cccnc1,5.398
9,Cc1ncc2c(n1)CCCC2NC(=O)c1ccncc1 (stereo not drawn),4.921
10,CCN(Cc1noc(CC(C)C)n1)C[C@]1(O)CCCN2CCCC[C@@H]21,2.054
11,Cc1ccc(N2CCCN(C(=O)CCc3nccs3)CC2)nn1,105.9
12,Cc1n[nH]c(C)c1C1COCCN1C(=O)c1ccccc1 (stereo not drawn),5.535
13,C=Cn1cc(CN2CCc3nc(-c4cccnc4)nc(O)c3C2)c(C)n1,93.89
14,CCc1nc(CC)n(CC(=O)NCc2ccccc2C)n1,109.4
15,COc1ccc2c(c1)C(=O)N(C)C1(CCN(C(=O)OC(C)(C)C)CC1)N2,-17.46
16,COc1cccc(OCCc2cncc(C(N)=O)c2)c1,-19.41
17,C=Cc1cccc(CN2C[C@H]3CC[C@@H]2CN(Cc2c(C)noc2C)C3)c1,-8.639
18,O=C(Nc1cnccn1)[C@@H]1COC[C@H]2CN(C3CCCC3)C[C@H]21.O=C(O)C(F)(F)F,2.256
19,O[C@@H]1CCN(c2ccc3c(Cl)ccnc3c2F)C1,-13.88
20,COc1nc2c(cc1C(=O)N(C)Cc1[nH]nc3c1CCC3)CCC2,7.806
21,CCOC(=O)N1CC(=O)N(Cc2ccc(OC)cc2)CC(O)C1 (stereo not drawn),85.47
22,CC(=O)N1CCC(N[C@@H]2CC[C@@H]2NS(=O)(=O)c2cccnc2)CC1,-3.734
23,O=C1CC(c2ccc(F)c(F)c2)c2snc(C(=O)O)c2N1 (stereo not drawn),8.498
24,Cc1cnn(CCNCc2csc(-c3cccs3)n2)c1,-4.856
25,COc1cccc(CNCc2cccnc2)c1,125.9
26,Cn1cc(CN2CC[C@@H]3[C@@H](CCC(=O)N3CCC3=CCCCC3)C2)cn1,-6.139

row,Structure (SMILES),Percent Effect [%]
1,Cc1nc(NCCSc2nnc(C)s2)c2cccnc2n1,-15.89
2,COc1ccc(C[C@H]2CN(c3nnc(C)s3)CC[C@H]2OC)cc1.O=C(O)C(F)(F)F,100.4
3,CC(NCc1ccccn1)c1cc2c(cc1Br)OCCO2 (stereo not drawn),9.612
4,CN(Cc1ccsc1)C(=O)c1cc2c([nH]c1=O)CCCC2=O,2.933
5,CN(C)C(=O)[C@@H]1CCO[C@@H]2CCN(Cc3ccc4c(c3)OCO4)C[C@@H]21.O=C(O)C(F)(F)F,-16.18
6,CCc1cc(CNC(=O)Nc2cc(F)ccc2N2CCCCC2)on1,-38
7,Cn1cc(CN2C[C@@H]3COC[C@]3(C(=O)N3CCCO3)C2)cn1,-0.6058
8,O=C(Nc1ccccc1N1CCOC1=O)N1CCSCC1,-8.317
9,COCCN1CCn2c(nc3cc(C(=O)NC(C)C)ccc32)C1,122.8
10,CC(NCc1ccc(Cl)o1)c1nnc2n1CCCC2 (stereo not drawn),-1.685
11,CCc1cc(N2C[C@H](C3CC3)[C@@H](N)C2)nc(N2CCCC2)n1,13.06
12,Cc1cc(C(=O)N2CCC3(CC2)CN(CCN(C)C)C(=O)O3)nc(C)n1,-4.106
13,O=C(NCCOc1ncc(Cl)cc1Cl)c1ccncc1F,-4.331
14,CCC(CC)c1cc(CNC(=O)N2CCC[C@@H]2CO)on1,-2.754
15,c1ccc(-c2nc(CNC3CCCN(c4cccnn4)C3)no2)cc1 (stereo not drawn),-14.96
16,CSCC(=O)N1C[C@@H](C)[C@](O)(C(C)C)C1,100.1
17,O=C(c1ccc2c(c1)CCC2)N1CCN(c2ccc(Cl)cn2)CC1,-15.66
18,Cc1cccc(CNC(Cc2ccsc2)c2nc(C)c(C)s2)n1.Cl (stereo not drawn),125.8
19,Cn1cc(CNCC2(O)CCCCC2)c(-c2cccnc2)n1,2.797
20,Cc1cnn(CC2CCCN2C(=O)Cc2n[nH]c3ccccc23)c1 (stereo not drawn),2.79
21,CCc1nc(C)sc1CNC1CCN(Cc2ccccc2)C1 (stereo not drawn),-80.76
22,CC(C)c1ncncc1C(=O)N1CCN(Cc2cccnc2)CC1,115.2
23,COc1cccc(CCNC(=O)CN2CCCC2c2noc(C)n2)c1 (stereo not drawn),-3.314
24,COC(=O)C1CCCN1C(=O)c1ccc(-n2nc(C)cc2C)cc1 (stereo not drawn),-11.77
25,COCCC1(CO)CCCN(C(=O)c2cccnc2OC)C1 (stereo not drawn),-0.7359

# Reference: ChEMBL document CHEMBL3988442, “University of Dundee, Small-Polar-MMV Screening Library” (2021)
